According to PubChem BioAssay AID686978 (National Center for Advancing Translational Sciences (NCATS), 2013):
In all, about 420,000 compounds went through this assay and about 64,000 (15%) were called active. Another 27% or so got no clear call; they are omitted. Only a sample is shown. A number with no mark means an inactive call. Calls come from the whole dose curve; as a rule, active = well fitted inhibition curve with a large enough effect; inconclusive = small, poorly fitted or top-dose-only effect; inactive = flat fitted curve, though single readings scatter.

test: qHTS for Inhibitors of human tyrosyl-DNA phosphodiesterase 1 (TDP1): qHTS in cells in absence of CPT; conditions: DT40 Tdp1-/- hTDP1 cells, no CPT, ATP luminescence, 48 h; activity change, negative = growth inhibition: at 46.2 µM (top of the series); note: nearly all actives have a fitted effect of over 55% in size
Procedure, shortened: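 Luminescent ATP content (CellTiter-Glo) served as the growth readout. Knockout chicken DT40 cells expressing human TDP1 were exposed to compounds without camptothecin for a minimum 48 hr at 37 °C.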
% is set by controls: 0 for no effect and ±100 for the full control effect; potency is the fitted concentration of half-maximal effect.

Row | Structure (SMILES) | activity change, negative = growth inhibition [%] | Potency
1 | COCCCNC(NC(=O)c1ccc(C)cc1)C(Cl)(Cl)Cl (configuration not stated) |  | 14.6 µM (active)
2 | COc1cccc(C(=O)NNC(=O)c2cccc(F)c2)c1 | -17 | 
3 | Cc1cccn2c(CNCC(C)Oc3cccnc3)c(C(=O)N3CCOCC3)nc12 (configuration not stated) | 30 | 
4 | COc1cccc(CNCc2c(C(=O)O)n(Cc3ccc(C)cc3)c3cc(C)ccc23)c1OC |  | 16.4 µM (active)
5 | Cn1c(=O)n(Cc2c(F)cccc2Cl)c(=O)c2c1nc1n2CCN1c1ccc(F)cc1 | 1.01 | 
6 | COc1cc2ccccc2cc1C(=O)Nc1nc(C)c(C(C)=O)s1 | -13.2 | 
7 | Cc1oc2ncnc(N3CCCCC3)c2c1C(=O)N1CCN(c2cccc(Cl)c2)CC1 |  | 16.4 µM (active)
8 | O=C(Nc1cc(S(=O)(=O)N2CCOCC2)ccc1Cl)c1cc(=O)c2ccccc2o1 |  | 20.6 µM (active)
9 | COc1ccc(Cn2nnc3c(=O)[nH]c(C4CCN(C(=O)c5ccccc5Cl)CC4)nc32)cc1 | -20.1 | 
10 | COc1ccc(-c2cc(C(F)(F)F)n3nc(C(=O)N4CCOCC4)c(Cl)c3n2)cc1 |  | 29.1 µM (active)
11 | CCN1C(=NCCc2cccnc2)N[C@@H](c2ccccc2)[C@H](C(=O)OC)[C@H]1C | -24.1 | 
12 | O=C(CN1CCN(c2nc(-c3ccccc3)cs2)CC1)NCc1ccc2c(c1)OCO2 | -25.4 | 
13 | CC(C)OCCCNC(=S)N1CCC(C(=O)c2ccc3c(c2)OCCO3)CC1 |  | 14.6 µM (active)
14 | CC(C)(C)C(=O)N(Cc1ccccc1)c1ccccn1 | 0.288 | 
15 | CC1CCN(C(=O)c2ccc(S(=O)(=O)Cc3cc(F)ccc3F)c([N+](=O)[O-])c2)CC1 |  | 16.4 µM (active)
16 | O=S(=O)(c1cc(Cl)ccc1Cl)N1CCN(Cc2ccco2)CC1 | -8.69 | 
17 | CCOc1ccc(CNC(=O)C2CCC(=O)N2C2CCCC2)cc1OC (configuration not stated) | -16.4 | 
18 | CC(C)CN1CCC1(C)C(=O)Nc1ccc(OC(F)F)cc1 (configuration not stated) | -27.1 | 
19 | CC1CCCC(NC(=O)COC(=O)c2ccccc2C(=O)N(C)C2CCCCC2)C1C (configuration not stated) |  | 14.6 µM (active)
20 | Cc1nc2scc(-c3cccs3)c2c(=O)n1N | -27.9 | 
21 | COc1ccccc1N=C(C)C1=C(O)COC1=O | 11.5 | 
22 | CC12C(=O)N(n3cnnc3)C(=O)C1C1C=CC2C1 (configuration not stated) | 1.03 | 
23 | Cc1ccc(C(=O)COC(=O)CCCC(=O)NC2CCCCC2)cc1[N+](=O)[O-] | -10.4 | 
24 | NC1=NC(c2cc(F)cc(F)c2)n2c(nc3ccccc32)N1 (configuration not stated) | -4.29 | 
25 | CCCSC1=C(C#N)C(c2ccccc2C)C(C(=O)OC)C(=O)N1 (configuration not stated) | -11.8 | 
26 | CC1=C(C(=O)N2CCOCC2)CC(CC(=O)NCc2cccs2)C(=O)N1CCCN1CCCC1=O (configuration not stated) | -1.36 | 

Row | Structure (SMILES) | activity change, negative = growth inhibition [%] | Potency
27 | Cc1ccc(C(=O)N/C(=C\c2cn(S(=O)(=O)N(C)C)c3ccccc23)C(=O)N2CCCC2)cc1 | -14.7 | 
28 | Nc1c(C(=O)OCC(=O)Nc2ccc(OC(F)F)cc2)[nH]c(=O)[nH]c1=O | 2.04 | 
29 | Cc1cc(Cl)ccc1NC(=S)NCCCN1CCCC1=O | 3.78 | 
30 | Cc1cc(Br)ccc1NC(=O)c1sc2ncn(CC(=O)N3CCN(c4ccccn4)CC3)c(=O)c2c1C | -15.7 | 
31 | CC(C)c1ccc(Cn2c(COc3ccccc3)nc3ccccc32)cc1 |  | 20.6 µM (active)
32 | O=C(Cn1c2[n+](c3ccc(C(F)(F)F)cc31)CCCCC2)Nc1c(F)cccc1F | 10.3 | 
33 | CCN(CC)C(=O)CCC(=O)Nc1ccc(C(=O)OC)cc1 | 1.08 | 
34 | Cn1cc(CCC(=O)NCc2ccc3c(c2)OCO3)c2ccccc21 | -20.7 | 
35 | C=O | 1.38 | 
36 | CCn1ccnc1CNC(=O)CC1C(=O)NCCN1Cc1ccc(F)cc1Cl (configuration not stated) | 1.09 | 
37 | NC(=O)c1ccsc1NC(=O)COC(=O)COc1ccc(C=O)cc1 | 14.7 | 
38 | COCC1CCN(C(=O)C2CCC(=O)N(CC3CCCCC3)C2)CC1 (configuration not stated) | 10.1 | 
39 | CCOc1ccc(-n2c(O)c(/C=N/Nc3nnc(C)c(=O)[nH]3)c3ccccc3c2=O)cc1 |  | 0.92 µM (active)
40 | COC(=O)N1CCC2(CCCN(Cc3ccccc3OC)C2)CC1 | -0.23 | 
41 | COc1ccc(-c2nc3cc(C)ccn3c2NC2CCCCC2)cc1SC1CCCCC1 |  | 20.9 µM (active)
42 | CN(CCc1ccccc1)C(=O)c1cccc(NC(=O)Cc2cccc(NC(=O)C3CCCN(C(=O)CCc4ccccc4)C3)c2)c1 (configuration not stated) |  | 13 µM (active)
43 | CCCCC(=O)NCc1ccc(F)cc1 |  | inactive
44 | O=C1CCCN1C(=O)COc1ccc([N+](=O)[O-])cc1 | -7.57 | 
45 | CC(=O)Nc1ccc(C(=O)NNC(=O)CCCCC(=O)NNC(=O)c2ccc(NC(C)=O)cc2)cc1 | -26.2 | 
46 | Cc1cc(C)nc(NC2=NCC(=O)N2c2ccc(Cl)cc2)n1 | -7.59 | 
47 | COc1ccc2[nH]c(C(=O)N3CCN(C)CC3)c(C)c2c1 | 4.91 | 
48 | CCOc1cc(C(=O)OCC(=O)Nc2cccc(C)c2)ccc1OCC(=O)N1CCOCC1 | 23.9 | 
49 | CCN1CCN(C(=O)CSc2ccc(C)cc2)CC1 | -13.9 | 
50 | Cc1[nH]c2ccccc2c1SCC(=O)Nc1nccs1 | -6.86 | 
51 | O=C(O)CCC(=O)O | 0.325 | 
52 | CCSC(C)CC1C/C(=N/O)c2c(C)noc2C1 (configuration not stated) | -5.32 | 
